This is an account of results in paper PMC4336329 (PLoS ONE, 2015).

Screen size: about 310,000 compounds; about 14,000 (4.5%) showed an effect of 50% or more. The effect is printed as a negative number. This is one part of a sample in which strong results are shown more often than they occur.
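Note: peak tail current of the secondary pulse compared with the same well before compound.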

For this experiment, the target named is human ether-à-go-go-related gene (hERG) potassium channel (human, UniProt Q12809). Put plainly: primary screen, population patch clamp on CHO cells stably expressing hERG; higher = less effect of the substance.
Chain of human ether-à-go-go-related gene (hERG) potassium channel (Q12809 whole entry, looked up): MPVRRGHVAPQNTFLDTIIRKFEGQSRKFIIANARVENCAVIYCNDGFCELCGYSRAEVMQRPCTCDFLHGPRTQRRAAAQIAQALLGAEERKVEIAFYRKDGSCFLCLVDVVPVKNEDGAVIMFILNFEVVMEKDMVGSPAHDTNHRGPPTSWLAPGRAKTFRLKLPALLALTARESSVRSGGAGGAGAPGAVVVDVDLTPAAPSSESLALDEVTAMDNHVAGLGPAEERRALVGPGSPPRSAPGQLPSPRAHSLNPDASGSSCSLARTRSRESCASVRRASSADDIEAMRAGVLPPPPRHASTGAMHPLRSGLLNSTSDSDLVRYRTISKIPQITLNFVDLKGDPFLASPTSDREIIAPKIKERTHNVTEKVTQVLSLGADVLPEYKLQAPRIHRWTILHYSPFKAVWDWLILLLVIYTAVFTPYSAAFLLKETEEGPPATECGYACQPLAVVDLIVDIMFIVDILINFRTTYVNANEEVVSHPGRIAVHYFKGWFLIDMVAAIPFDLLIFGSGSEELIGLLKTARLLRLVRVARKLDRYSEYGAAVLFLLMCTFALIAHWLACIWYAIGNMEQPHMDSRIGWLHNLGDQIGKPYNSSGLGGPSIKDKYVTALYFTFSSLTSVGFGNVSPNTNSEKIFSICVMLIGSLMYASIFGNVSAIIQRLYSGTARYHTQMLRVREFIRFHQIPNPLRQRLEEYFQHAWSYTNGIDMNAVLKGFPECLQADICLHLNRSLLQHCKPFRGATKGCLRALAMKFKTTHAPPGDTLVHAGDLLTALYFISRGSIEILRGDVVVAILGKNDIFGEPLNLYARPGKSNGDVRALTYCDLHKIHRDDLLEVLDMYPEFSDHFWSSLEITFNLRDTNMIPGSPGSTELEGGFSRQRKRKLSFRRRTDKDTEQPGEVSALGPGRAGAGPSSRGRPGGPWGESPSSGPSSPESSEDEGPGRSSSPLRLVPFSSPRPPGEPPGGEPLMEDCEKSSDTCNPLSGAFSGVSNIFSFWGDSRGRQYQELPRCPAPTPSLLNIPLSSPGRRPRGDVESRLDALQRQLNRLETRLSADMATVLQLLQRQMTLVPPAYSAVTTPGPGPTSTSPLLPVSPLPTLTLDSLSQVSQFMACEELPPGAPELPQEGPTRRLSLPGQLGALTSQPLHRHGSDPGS
Take `O=C(Cc1cccc2ccccc12)N1CC[C@@]2(O)CCCC[C@H]2C1`: the “hERG current change (%, negative = inhibition) at 10uM” value is 12.5%.
The result for `Cc1ccc(C(=O)Nc2ccc(S(=O)(=O)N3CCN(C)CC3)cc2)o1` reads 5.28%.
Consider `O=C(Nc1cccc(-c2cccc(Cl)c2)c1)C1CCN(Cc2ccon2)CC1`, for which the “hERG current change (%, negative = inhibition) at 10uM” value is given as -52.7%.
Regarding `COc1cccc(OCc2cc(C(=O)N(Cc3nccn3C)C(C)C)no2)c1`, the “hERG current change (%, negative = inhibition) at 10uM” value is 8.5%.
Then `CN(CCC1CCOCC1)Cc1cn[nH]c1-c1ccc(-c2ccccc2)cc1`, with -62.6%; and `COc1ccc(/C=N\NC(=O)c2ccc(F)cc2)cc1COc1ccccc1C(N)=O`, with -44.3%; and `CCCS(=O)(=O)c1c(S(=O)(=O)CCC)c2ccccn2c1C(=O)OC`, with -7.5%.
Then `O=C(CN1CCC(N2CCCCC2)CC1)N1CCCc2ccccc21.O=C(O)C(=O)O`, with 20.7%; and `COc1cc(N)c(Cl)cc1C(=O)NC1CN2CCC1CC2.Cl.O` (centres unmarked), with -11.1%; and `COc1cc(CNCCc2ccc3c(c2)OCO3)cc(OC)c1OC.O=C(O)C(=O)O`, with -14.2%.
Then `CC(C)(CN1CCCC1)NS(=O)(=O)c1ccccc1.Cl`, with 24.7%; and `C=CCc1ccc(OCCOCCOc2cccc3cccnc23)c(OC)c1`, with -29.3%.
In the case of `Cc1ccc(-c2nn(-c3ccccc3)cc2CNCc2ccccc2)cc1.Cl`, the “hERG current change (%, negative = inhibition) at 10uM” value stood at 7.42%.
In the case of `COc1ccc(-c2c3c(=O)n(C)c(=O)n(C)c3cn2NC(C)=O)cc1`, the “hERG current change (%, negative = inhibition) at 10uM” value is reported as 12.2%.
As for `CC(=O)N1c2ccc(S(=O)(=O)N3CCCC3C(=O)Nc3cccc(F)c3)cc2CC1C` (centres unmarked), the “hERG current change (%, negative = inhibition) at 10uM” value is reported as -32.8%.
Then `Cc1ccc(N(C)C(=O)C2CCCN2S(=O)(=O)c2ccc3c(c2)n(C)c(=O)c(=O)n3C)cc1` (centres unmarked), with -2.28%; and `CCOC(=O)C1(Cc2ccc(Cl)cc2)CCN(CCCn2cccn2)CC1`, with -74.8%; and `C[C@H](NC(=O)c1nc[nH]c1C(=O)N[C@@H](Cc1ccccc1)C(=O)OCc1ccccc1)C(=O)OCc1ccccc1`, with 8.42%.
For `Cc1cc(C)c(NC(=O)Cn2nnc(C(=O)NCc3cccs3)c2N)c(C)c1`, the “hERG current change (%, negative = inhibition) at 10uM” value was determined as 20%.
In the case of `O=C(c1cc(Cl)cc(Cl)c1)N1CCC(=O)N(C(COCc2ccccc2)Cc2ccccc2)CC1` (centres unmarked), the “hERG current change (%, negative = inhibition) at 10uM” value was determined as -10%.
The result for `Cc1ccc(SCC(=O)OCC(=O)N(C)C2CCS(=O)(=O)C2)cc1C` (centres unmarked) reads -11.5%.
Then `CSCCC(=O)N1CCCC(N2CCN(c3cccc(C(F)(F)F)c3)CC2)C1` (centres unmarked), with -40.4%.
Then `COc1ccc(C2CC(c3ccc(OC)cc3)n3nc(NC(=O)c4ccco4)nc3N2)cc1` (centres unmarked), with -19.2%.
`O=C(Nc1ccc(Cl)cc1)OC1CN2CCC1CC2` (centres unmarked): the “hERG current change (%, negative = inhibition) at 10uM” value is given as -40.6%.
Then `O=C(CCn1c(SCC(=O)NCc2ccco2)nc2ccccc2c1=O)NCCc1ccccc1`, with -34.5%; and `Cc1ccc2c(c1)N(CC(=O)N1CCOCC1)C(=O)CO2`, with 4.9%; and `Cc1ccc(Cn2nnnc2CN2CCC(c3nc4ccc(Cl)cc4[nH]3)CC2)cc1`, with 5.01%.
Then `CCC(C)n1c(=N)c(C#N)cc2c(=O)n3ccccc3nc21` (centres unmarked), with -40.9%; and `COc1ccc(OC(C)C(=O)Nc2cccc([N+](=O)[O-])c2)cc1` (centres unmarked), with -58.8%; and `Cc1cccc(N(CC(=O)NC2CCCCC2)C(=O)c2ccc(C)s2)c1`, with -24.7%.
Then `CC(=O)N1CCN(CCN=CC2=C(O)CC(c3ccco3)CC2=O)CC1` (centres unmarked), with 1.17%.
Consider `CCN1CCCC1CNC(=O)CSc1cc(=O)n(C)c2cc(Cl)ccc12` (centres unmarked), for which the “hERG current change (%, negative = inhibition) at 10uM” value was found to be -32.7%.
Then `O=C(Cn1nnc(-c2ccc(CN3CCOCC3)cc2)n1)NC1CCCCC1`, with -12.4%; and `O=C1C2C3c4ccccc4C(c4ccccc43)C2C(=O)N1Cc1ccco1` (centres unmarked), with 5.12%; and `Cc1ccc(CNC(=O)C2CCCN(Cc3cnn(-c4ccccc4)c3-n3cccc3)C2)cc1` (centres unmarked), with -65.3%.
The result for `CCOc1cc(N2CCOCC2)c(OCC)cc1NC(=O)CSc1ccccc1C(=O)O` reads 5.72%; that for `O=C(Nc1ccc(N2CCCC2)cc1)c1ccc(Br)o1`, -20.8%; that for `COc1ccc(C(=O)NCCN2C(=O)S/C(=C\c3cccnc3)C2=O)cc1[N+](=O)[O-]`, -63.8%.
Then `COc1ccccc1OCC(=O)Nc1cccc(-c2nc3ccccc3o2)c1`, with 0.23%.
As for `O=S(=O)(CCc1nc2ccccc2o1)c1ccc(Cl)c(Cl)c1`, the “hERG current change (%, negative = inhibition) at 10uM” value is 13.4%.
As for `CCCN(Cc1cc2ccccc2[nH]c1=O)C(=O)c1cccc([N+](=O)[O-])c1`, the “hERG current change (%, negative = inhibition) at 10uM” value was found to be -16.8%.
As for `COCCn1c(-c2ccccc2F)n[nH]c1=S`, the “hERG current change (%, negative = inhibition) at 10uM” value is given as 21.5%.
As for `CCCCOC(=O)c1ccc(NC(=O)CSc2nncn2C)cc1`, the “hERG current change (%, negative = inhibition) at 10uM” value is recorded as -4.57%.
Turning to `Cc1cccc(C)c1NC(=O)C[n+]1cc(-c2ccccc2)n2c1CCC2.[Cl-]`, the “hERG current change (%, negative = inhibition) at 10uM” value is given as 11.3%.
The result for `COc1ccc(S(=O)(=O)N2CCN(C(=O)c3c(C)nn(-c4ccccc4)c3Cl)CC2)cc1` reads -19.4%; that for `Cc1cccc(NC(=O)CCS(=O)(=O)c2cccc3nonc23)c1C`, 7.7%; that for `COc1ccc(OC)c(/C=C/C(=O)Oc2ccc(C(C)=O)cc2)c1`, 13.8%.
Then `C/C(=N\NC(=S)Nc1ccc(F)cc1)C1CC1`, with -26.7%; and `Cc1cccn2c(=O)nc(SCC(=O)N3CCCCC3)nc12`, with -18.6%; and `O=C(CCCn1cc([N+](=O)[O-])cn1)Nc1ccc2c(c1)OCO2`, with 4.52%.
The result for `O=C(Nc1nccs1)c1cc2c(s1)-c1ccccc1OC2` reads 16.2%; that for `CCCNc1nc(C)nc2c1cnn2CCc1ccccc1`, -12.8%.
`Cn1c(SCc2nc(-c3ccc(Cl)cc3)no2)nnc1-c1ccco1`: the “hERG current change (%, negative = inhibition) at 10uM” value is reported as -53.2%.
Then `Cc1ccc(-n2nc3c(c2NC(=O)c2ccc(OC(C)C)cc2)CS(=O)C3)cc1` (centres unmarked), with -12.8%; and `COc1ccc(C2c3ccc(O)cc3Oc3ncn(CCN4CCOCC4)c(=N)c32)cc1OC` (centres unmarked), with -11.8%.
Then `CCCCOC(=O)c1sc2nc(N3CCOCC3)c3c(c2c1N)CC(C)(C)OC3`, with 9.29%; and `CCCCc1ccc(NC(=O)CSc2nc(=O)n(CCN(CC)CC)c3c2CCC3)cc1`, with -65.8%; and `O=C(Nc1ccc(F)cc1)C1CCN(S(=O)(=O)c2cccs2)CC1`, with -24.4%.
Then `COc1ccc(C(=O)NC(=S)Nc2ccc(S(=O)(=O)Nc3cc(OC)ncn3)cc2)cc1`, with 15.4%.
As to `Fc1ccc(CNCc2ccco2)cc1`, the “hERG current change (%, negative = inhibition) at 10uM” value is 11.5%.
Then `COc1cccc(-c2cc(CC3(O)CCN(CCCc4ccccc4)CC3)on2)c1`, with -89.1%; and `Cc1coc2cc3oc(=O)c(CCC(=O)NCCCn4ccnc4)c(C)c3cc12`, with -41.4%; and `O=c1c2ccccc2sc2ccc(NCCCN3CCOCC3)cc12`, with -54.2%.
The result for `COc1ccc(-n2cc(CN(C)Cc3n[nH]c(=O)[nH]3)c(-c3cccc(F)c3)n2)cc1` reads -15.4%; that for `CCn1c(=O)cc(OCC(=O)NCCCN2CCC(C)CC2)c2ccccc21`, -8.39%.
The result for `OC1(c2ccccc2F)CCN(Cc2nnnn2Cc2ccc(F)cc2)CC1` reads 8.52%.
As to `COc1ccc(NC(=O)CS(=O)(=O)c2cn(CC(=O)N(C(C)C)C(C)C)c3ccccc23)c(OC)c1`, the “hERG current change (%, negative = inhibition) at 10uM” value was -19.3%.
The result for `CCOC(=O)Cn1c2c(c(=N)c3c1CCC3)CCC2.Cl` reads 8.34%.
Then `COc1ccc(CN(C)CC(=O)c2c(N)n(Cc3ccccc3)c(=O)n(C)c2=O)c(OC)c1`, with -66.1%; and `CCOc1ccc(C(=O)c2cccs2)cc1`, with -6.82%; and `O=C(N/N=C/c1c(Cl)cccc1Cl)c1cccc(F)c1`, with 3.24%.
The result for `CCn1cc([N+](=O)[O-])c(C(=O)NCc2ccc(Cl)cc2)n1` reads -6.18%.
As to `O=S1(=O)C=CC(Nc2ccccc2)C1` (centres unmarked), the “hERG current change (%, negative = inhibition) at 10uM” value is recorded as -76%.
Then `COc1ccc2nc(C)cc(N3CCN(S(=O)(=O)c4ccccc4F)CC3)c2c1`, with -75.9%.
The result for `Clc1ccccc1-c1nnc(-c2ccccc2Cl)o1` reads -2.56%; that for `O=C(CNC(=O)c1ccc(Br)cc1)NCCc1nc2ccccc2[nH]1`, -6.76%.
The result for `Cc1cc(NC(=O)CSc2ncnc3c2cnn3-c2ccccc2)no1` reads -10.8%; that for `CC1=C(C(=O)OC(C)C)C(c2cncc(-c3ccc(F)cc3)c2)C(C#N)=C(N)O1` (centres unmarked), -28.6%.
Regarding `Cc1ccc(CNC(=O)CN2CCCC(C)C2)cc1` (centres unmarked), the “hERG current change (%, negative = inhibition) at 10uM” value is -29.7%.
As to `Cn1cc(SCC(=O)Nc2nc3ccccc3s2)c2ccccc21`, the “hERG current change (%, negative = inhibition) at 10uM” value is recorded as -5.6%.
`CN(C)/C=C/C(=O)c1ccc2noc(-c3ccccc3)c2c1`: the “hERG current change (%, negative = inhibition) at 10uM” value is given as -62.6%.
As for `O=C(NCCc1ccccc1Cl)c1cc(COc2ccc(F)cc2F)on1`, the “hERG current change (%, negative = inhibition) at 10uM” value is recorded as 7.59%.
The result for `O=S(=O)(NCCN1CCCC1)c1ccc(Cl)cc1` reads 10.3%; that for `CCOc1cccc(=[NH+]C2CCCCC2)c2c(C)n(C)c(C)c12.[O-][Cl+3]([O-])([O-])[O-]`, -70.3%; that for `Cc1nc2ncnn2c(N2CCCC(C(=O)Nc3ccccc3Br)C2)c1C` (centres unmarked), -60.2%.
The result for `CC1CCN(CC(=O)Nc2ccc(N3CCCCCC3)cc2)CC1.O=C(O)C(=O)O` reads -14.1%; that for `O=S(=O)(N1CCCCC1)N1CCN(CC(O)COc2ccc3cc(Br)ccc3c2)CC1` (centres unmarked), 7.33%; that for `CCC1=C(OC(=O)N(CC)CC)N2C(=O)OC(=NCCc3c[nH]c4ccccc34)[C@]2(C)[C@H]2C1=CC[C@H]1C(=O)N(CC)C(=O)[C@H]12`, -9.68%.
Then `O=[N+]([O-])c1ccc(Cc2cncc(O)c2)cc1`, with -17.3%.
